AmpC no deterg: inhibitors of E. coli AmpC beta-lactamase without detergent. P00811. AmpC nitrocefin hydrolysis, absorbance 480 nm, 0.0001% Triton. Potency, µM (highest dose often 57.1 µM), for the others: top-dose activity change, negative = inhibition, hits mostly inhibitors. 330,000 compounds, 0.52% hits. AID 485341;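 also: plate controls were no compound for no effect and no enzyme for full effect; nearly all actives have a fitted effect of over 20% in size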
Target sequence (P00811 whole entry, looked up): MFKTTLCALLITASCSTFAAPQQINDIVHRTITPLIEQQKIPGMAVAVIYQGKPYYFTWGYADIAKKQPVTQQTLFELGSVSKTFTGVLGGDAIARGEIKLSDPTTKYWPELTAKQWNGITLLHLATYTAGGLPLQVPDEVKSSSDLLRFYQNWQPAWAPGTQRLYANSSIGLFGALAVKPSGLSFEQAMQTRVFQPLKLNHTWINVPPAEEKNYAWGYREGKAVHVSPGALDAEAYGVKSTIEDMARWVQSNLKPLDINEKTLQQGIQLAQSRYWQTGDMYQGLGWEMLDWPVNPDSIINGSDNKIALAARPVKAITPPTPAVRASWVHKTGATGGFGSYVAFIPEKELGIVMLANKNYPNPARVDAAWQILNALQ
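AmpC (5.3 nM in the dispensed reagent) in 20 mM phosphate pH 7.0 with 0.01% (detergent screen) or 0.0001% Triton X-100 was preincubated with compounds for 15 min at room temperature. Nitrocefin was then added from an 800 uM solution, and hydrolysis was followed at 480 nm.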
SARS PLP yeast: SARS-CoV PLP inhibition in yeast; S. cerevisiae expressing SARS-CoV PLpro, growth rescue; AID 485353; 330,000 compounds, 0.19% hits; Potency, µM (titrated, usually from 32.9 µM), for the others: at the highest dose activity, positive = growth rescue, most hits filed as activators; calls by dose curve; also: 0% is about no effect; nearly all actives have a fitted effect of over 55% in size
AmpC inh detg: blocks E. coli AmpC beta-lactamase in detergent assay. P00811. Potency, µM (series often up to 114 µM), for the others: top-dose activity change, negative = inhibition, most hits filed as inhibitors. 370,000 compounds, 0.041% hits. AmpC hydrolysis of nitrocefin, absorbance 480 nm, 0.01% Triton;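 also: 0% = no-compound wells and -100% = no-enzyme wells; nearly all actives have a fitted effect of over 25% in size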
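AmpC (5.3 nM in the dispensed reagent) in 20 mM phosphate pH 7.0 with 0.01% (detergent screen) or 0.0001% Triton X-100 was preincubated with compounds for 15 min at room temperature. Nitrocefin was then added from an 800 uM solution, and hydrolysis was followed at 480 nm.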
VACV Venus inh: vaccinia inhibition (Venus reporter); Vaccinia virus Venus reporter expression, fluorescence; Potency, µM (doses to about 36.5 µM), for the others: at the top dose activity change, negative = inhibition, most hits filed as inhibitors; 330,000 compounds, 0.46% hits; AID 720580; calls by dose curve; tested in A549 cells; also: % is scaled to controls: 0 for no effect and ±100 for the full control effect; nearly all actives have a fitted effect of over 30% in size
Vaccinia mCherry: inhibitors of vaccinia virus infection (mCherry reporter signal) | 310,000 compounds, 0.63% hits | Vaccinia virus mCherry reporter infection, fluorescence | AID 720579 | Potency, µM (doses to about 36.5 µM), for inactives: top-dose activity change, negative = inhibition, actives largely listed as inhibitors; calls by dose curve; tested in A549 cells; also: % is scaled to controls: 0 for no effect and ±100 for the full control effect; nearly all actives have a fitted effect of over 35% in size
Starred values were filed as active, the others as inactive. Rows were chosen to be rich in hits. Some 1.3% of all compounds tested hit in one or more screens of this group. Unless noted, calls follow the shape of the dose curve; as a rule, active = well fitted curve in the direction sought with a large enough effect; inconclusive = small, poorly fitted or top-dose-only effect, or another doubt; inactive = no such curve, though single readings can be large; an effect the other way counts as inactive or inconclusive. Potency is read from the fitted curve at half-maximal effect.

How did CC1CCN(Cc2c(C(=O)N/N=C/c3ccccc3O)nnn2-c2nonc2N)CC1 do in these assays?
AmpC no deterg: -20.2%; SARS PLP yeast: 8.2%; AmpC inh detg: inconclusive; VACV Venus inh: inconclusive; Vaccinia mCherry: 2µM*

How did CCN1CCCC1CNC(=O)c1cnn(-c2nccc(-c3ccco3)n2)c1C1CC1 (configuration not stated) do in these assays?
VACV Venus inh: -12.5%; Vaccinia mCherry: -0.4%

How did COc1ccc(CNC(=S)NC2CCCCC2)cc1 do in these assays?
AmpC no deterg: -27.3%; SARS PLP yeast: 0.7%; AmpC inh detg: inconclusive; VACV Venus inh: -27.4%; Vaccinia mCherry: -10.0%

Results for CC(C)=CCc1c2c(c3occ(-c4ccc(O)cc4)c(=O)c3c1O)C=CC(C)(C)O2 ?
AmpC no deterg: 15.8µM*; SARS PLP yeast: inconclusive; AmpC inh detg: -1.4%; VACV Venus inh: inconclusive; Vaccinia mCherry: inconclusive

How did COc1cc(=O)n2c(c1C(=O)NC(C)c1ccco1)CCN(C(=O)c1ccc(F)cc1Cl)CC2 (configuration not stated) do in these assays?
VACV Venus inh: -12.2%; Vaccinia mCherry: inactive

What do the screens show for `C[C@H](O)[C@@H]1C(=O)N2CCc3c([nH]c4ccccc34)[C@@H]2C[C@@H]1N(C)C(=O)Nc1cc(Cl)cc(Cl)c1`?
VACV Venus inh: inconclusive; Vaccinia mCherry: 12.6µM*

What do the screens show for `Cc1cccc(/C=C/C(=O)c2ccc([N+](=O)[O-])o2)c1`?
AmpC no deterg: -11.5%; SARS PLP yeast: -19.3%; AmpC inh detg: 0.3%; VACV Venus inh: 11.2µM*; Vaccinia mCherry: inconclusive

How did COc1ccc(-c2nc(C#N)c(NCCCN3CCOCC3)o2)cc1 do in these assays?
AmpC no deterg: 28.2µM*; SARS PLP yeast: inconclusive; AmpC inh detg: 5.4%; VACV Venus inh: -16.4%; Vaccinia mCherry: -21.7%

How did CC1(C(=O)NS(=O)(=O)C2CC2)CCCN(C(=O)c2ccc(F)c(Cl)c2)C1 (configuration not stated) do in these assays?
VACV Venus inh: -1.8%; Vaccinia mCherry: 31.1%

What do the screens show for `COc1cc(-c2cnc3ccccc3c2)cc2c1OCCN(C(=O)CCC(=O)c1ccc(F)cc1)C2`?
VACV Venus inh: -2.4%; Vaccinia mCherry: -7.6%

What do the screens show for `COC(=O)c1cccnc1N1CCN(c2ccccc2F)CC1`?
AmpC no deterg: 0.159µM*; SARS PLP yeast: -2.1%; AmpC inh detg: 4.3%; VACV Venus inh: -8.8%; Vaccinia mCherry: -18.5%

How did COc1ccc(C2=NN(C(=O)COC(=O)c3ccc(S(C)(=O)=O)c([N+](=O)[O-])c3)C(c3ccco3)C2)cc1 (configuration not stated) do in these assays?
AmpC no deterg: 18.3%; SARS PLP yeast: -1.0%; VACV Venus inh: inconclusive; Vaccinia mCherry: 11.2µM*

Results for CC(C)(C)OC(=O)N1CCC(c2c(C(=O)NCCN3CCC(Cc4ccccc4)CC3)cnn2-c2cccc(Cl)c2)CC1 ?
AmpC inh detg: 28.6%; VACV Venus inh: 11.2µM*; Vaccinia mCherry: 11.2µM*

What do the screens show for `OC1(c2ccc3c(c2)CN(Cc2ccco2)CCO3)CCN(c2ccccc2F)CC1`?
VACV Venus inh: -9.4%; Vaccinia mCherry: -13.0%

What do the screens show for `O=C(NCCc1ccccn1)C1CC12CCN(C(=O)c1cccc(C(F)(F)F)c1)CC2` (configuration not stated)?
VACV Venus inh: -5.1%; Vaccinia mCherry: -12.3%

Results for Cc1ccc(-n2nnnc2Sc2ccc(S(=O)(=O)NCCN(C)C)cc2[N+](=O)[O-])cc1 ?
AmpC no deterg: 58.2%; SARS PLP yeast: inconclusive; AmpC inh detg: -11.3%; VACV Venus inh: 11.2µM*; Vaccinia mCherry: inconclusive

Results for CCOC(=O)N1CCN(c2ncnc3c2cnn3-c2ccc(Cl)cc2)CC1 ?
AmpC no deterg: 6.31µM*; SARS PLP yeast: 5.7%; AmpC inh detg: -2.2%

Results for O=C(NCC1(N2CCOCC2)CCCC1)c1cnn(-c2ncc3c(n2)-c2ccccc2CC3)c1C1CC1 ?
VACV Venus inh: -14.6%; Vaccinia mCherry: -19.5%

How did O=[N+]([O-])c1ccc(N2CCOCC2)c2cccnc12 do in these assays?
AmpC no deterg: -13.5%; SARS PLP yeast: -1.6%; AmpC inh detg: -1.8%; VACV Venus inh: -27.6%; Vaccinia mCherry: -14.0%

How did Cc1ccc2c(CSc3nc4ccccc4c(=O)n3CCCO)cc(=O)oc2c1C do in these assays?
AmpC no deterg: 82.6%; SARS PLP yeast: 1.4%; AmpC inh detg: 6.3%; VACV Venus inh: inconclusive; Vaccinia mCherry: -16.2%

What do the screens show for `Cc1nc(CS(=O)(=O)c2ccc(Cl)cc2)cc(Sc2ccccc2Cl)n1`?
AmpC no deterg: 3.55µM*; SARS PLP yeast: -11.0%; AmpC inh detg: 5.0%; VACV Venus inh: -22.1%

Results for O=C(/C=C/c1ccccc1)NC(NC(=S)Nc1cc(Cl)ccc1Cl)C(Cl)(Cl)Cl (configuration not stated) ?
AmpC no deterg: -43.6%; SARS PLP yeast: -0.4%; AmpC inh detg: -11.1%; VACV Venus inh: inconclusive; Vaccinia mCherry: 10µM*

How did O=S(=O)(c1cccc(-c2nnc(SCc3nc4ccccc4s3)o2)c1)N1CCOCC1 do in these assays?
AmpC no deterg: 46.2%; SARS PLP yeast: -0.9%; AmpC inh detg: 2.5%; VACV Venus inh: inconclusive; Vaccinia mCherry: 12.6µM*

What do the screens show for `O=C(N/N=C\c1ccc(Cl)s1)c1ccc(Cn2cccn2)o1`?
AmpC no deterg: -18.0%; SARS PLP yeast: 1.4%; AmpC inh detg: -5.3%; VACV Venus inh: -2.9%; Vaccinia mCherry: -3.0%

How did CC1(c2nnnn2-c2ccc3c(c2)OCCO3)CCC(=O)N1CCc1ccc(O)cc1 (configuration not stated) do in these assays?
VACV Venus inh: 1.2%; Vaccinia mCherry: -2.4%

What do the screens show for `Cc1cc(C)c(C(=O)NCc2nc(-c3cccc(NC(=O)C4CCCN(C)C4)c3)oc2C)[nH]1` (configuration not stated)?
VACV Venus inh: -8.2%; Vaccinia mCherry: -15.3%

How did NS(=O)(=O)c1cccc(NC(=O)CSc2nc3ccc(Cl)cc3[nH]2)c1 do in these assays?
AmpC no deterg: 17.8µM*; SARS PLP yeast: 0.7%; AmpC inh detg: inconclusive; VACV Venus inh: 2.4%; Vaccinia mCherry: -7.1%

What do the screens show for `CCC[N+](C)(C)c1ccc(/C=C/c2ccncc2)cc1`?
VACV Venus inh: inactive; Vaccinia mCherry: 211.0%

How did Cc1cccc(NC(=O)c2cnc3sccn3c2=O)c1C do in these assays?
AmpC no deterg: 2.82µM*; SARS PLP yeast: -3.0%; AmpC inh detg: inconclusive

What do the screens show for `Cc1ccc(-c2nc3ccccc3c(=O)n2CCN2CCOCC2)cc1`?
AmpC no deterg: 2.24µM*; SARS PLP yeast: 0.7%; AmpC inh detg: 0.3%

Screening data deposited in PubChem by National Center for Advancing Translational Sciences (NCATS).
